Assay results published in PubChem BioAssay (NCATS).
Where “and” joins values, the source holds several entries; their conditions need not be identical. Identical values can stand only once. Inconclusive results are not listed. A number with no mark means an inactive call. Calls of active or inactive are those of the source. Calls follow the shape of the dose curve; as a rule, active = well fitted inhibition curve with a large enough effect; inconclusive = small, poorly fitted or top-dose-only effect; inactive = no such curve, though single readings can be large or run the other way.

These compounds were tested against Cytochrome P450 3A4 (Homo sapiens) (UniProt P08684) (assay: qHTS Assay for Inhibitors and Substrates of Cytochrome P450 3A4 (AID 884; also: nearly all actives have a fitted effect of over 50% in size)). Details: recombinant CYP3A4, Luciferin-PPXE luminescence; series mostly up to 57.1 µM.
Chain of Cytochrome P450 3A4 (Homo sapiens) (P08684 whole entry, looked up): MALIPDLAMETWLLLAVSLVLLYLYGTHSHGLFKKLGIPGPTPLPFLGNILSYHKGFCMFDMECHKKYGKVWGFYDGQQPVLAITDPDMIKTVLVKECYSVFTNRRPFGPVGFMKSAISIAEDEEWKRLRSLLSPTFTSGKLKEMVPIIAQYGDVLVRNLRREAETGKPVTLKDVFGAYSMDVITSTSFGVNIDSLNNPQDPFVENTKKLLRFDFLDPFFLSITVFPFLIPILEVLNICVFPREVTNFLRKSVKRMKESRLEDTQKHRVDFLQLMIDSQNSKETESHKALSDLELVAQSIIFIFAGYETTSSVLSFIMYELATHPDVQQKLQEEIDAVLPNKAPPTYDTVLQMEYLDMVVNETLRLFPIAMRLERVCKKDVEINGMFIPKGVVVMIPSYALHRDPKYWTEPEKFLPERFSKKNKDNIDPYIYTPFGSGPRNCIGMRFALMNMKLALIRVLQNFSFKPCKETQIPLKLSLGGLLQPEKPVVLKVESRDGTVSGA
Method: NIH Molecular Libraries Screening Centers Network [MLSCN]
NIH Chemical Genomics Center [NCGC]
The P450 gene superfamily is involved in the metabolism and clearance of xenobiotics. This assay used human CYP3A4 to measure the dealkylation of luciferin-6' phenylpiperazinylyl (Luciferin-PPXE; […]) to luciferin. The luciferin is then measured by luminescence after the addition of a luciferase detection reagent. Luciferin-PPXE concentration in the assay was equal to its KM for CYP3A4. Inhibitors and some substrates limit the production of luciferin, and decrease measured luminescence.
NCGC Assay Protocol Summary:
Two uL of enzyme and substrate mix (final concentrations: 20nM CYP3A4, 25uM Luciferin-PPXE, 200mM KPO4) were dispensed into a white, solid bottom 1536-well microtiter plate. 23nL of compound was transferred by a pin tool. The plate was incubated at RT for 10 min. Two uL of an NADPH regeneration solution (Promega supplied reagent) was dispensed and the reaction was allowed to continue for 60 min at RT. Then the reaction was stopped by reconstituted luciferin detection buffer. After another 20 min of incubation the plate was read on the ViewLux (Perkin Elmer) at 60 sec exposure and 2x2 binning. This protocol was carried out with Promega-Glo reagents and further information can be found at http://www.promega.com/tbs/tb325/tb325.pdf. Data were normalized to the to AC100 inhibition (57 uM ketoconazole).
Keywords: P450, CYP3A4, Luciferase, MLSMR, MLSCN, NIH Roadmap, qHTS, NCGC
% is scaled to controls: 0 for no effect and ±100 for the full control effect; potency is read from the fitted curve at half-maximal effect.

SMILES	Potency	activity change, negative = inhibition
C[C@]12Cc3cn4c(nc3C=C1CC[C@H]1[C@@H]2CC[C@@]2(C)[C@H]1CC[C@@]2(O)C#N)nc1ccccc14	inactive	–
C=C(CC1(C(C)NP(=O)(c2ccccc2)c2ccccc2)CC1)c1ccccc1 (stereo not given)	3.98 µM (active)	–
COc1c(-c2ccccc2)oc2c(ccc3occc32)c1=O	3.16 µM (active)	–
C[C@@H]1CC[C@@]2(OC1)O[C@H]1[C@@H](O)[C@H]3[C@@H]4CC[C@H]5C[C@@H](O[C@@H]6O[C@H](CO)[C@H](O[C@@H]7O[C@H](CO)[C@@H](O)[C@H](O[C@@H]8OC[C@@H](O)[C@H](O)[C@H]8O)[C@H]7O[C@@H]7O[C@H](CO)[C@@H](O)[C@H](O[C@@H]8O[C@H](CO)[C@@H](O)[C@H](O)[C@H]8O)[C@H]7O)[C@H](O)[C@H]6O)[C@H](O)C[C@]5(C)[C@H]4CC[C@]3(C)[C@H]1[C@@H]2C	inactive	–
O=C(OC1Cc2c(O)cc(O)cc2OC1c1cc(O)c(O)c(O)c1)c1cc(O)c(O)c(O)c1 (stereo not given)	20 µM (active)	–
C[C@@]1([C@@H](NP(=O)(c2ccccc2)c2ccccc2)c2ccccc2)C[C@H]1CCO	7.94 µM (active)	–
COc1cc2c(cc1OC)-c1c(OC)c(OC)c(CO)c3c1C(C2)N(C)CC3 (stereo not given)	31.6 µM (active)	–
CC(C)C(C)/C=C/C(C)C1CCC2C3=CCC4CC(=O)CC[C@@]4(C)C3CC[C@]21C (stereo not given in full)	inactive	–
C=C(C)c1ccccc1	inactive	–
NC1C[C@H]1c1ccccc1 (stereo not given in full)	inactive	–
c1cc2c(cc1[C@H]1OC[C@@H]3[C@H]1CO[C@H]3c1ccc3c(c1)OCO3)OCO2	0.794 µM (active)	–
CC1(C)C(C(Cl)Cl)C2(Cl)C(Cl)C(Cl)C1(Cl)C2(Cl)Cl (stereo not given)	7.94 µM (active)	–
COC(=O)NC/C=C\c1nc(CC/C=C\C(=O)O[C@H]2C[C@H]3CC(=O)O[C@@H](/C=C\CC(C)C)C[C@@H]4CC[C@H](C)[C@H](C[C@@H](OC)C[C@H](C2)O3)O4)co1	5.01 µM (active)	–
OCC1OC(n2cnc3cc(Cl)c(Cl)cc32)C(O)C1O (stereo not given)	inactive	–
C[C@@]12CC[C@@H]3[C@H](CCC4=CC(=O)CC[C@]43C)[C@@H]1CC[C@@H]2C(=O)Cn1cnc2c(=S)nc[nH]c21	–	119% [at 11.4 µM]
O=C1C=C2C(=CCOC2O)O1 (stereo not given)	inactive	–
O=[N+]([O-])c1cc(C(F)(F)F)cc([N+](=O)[O-])c1Cl	inactive	–
CN1Cc2c(ccc3c2OCO3)C2C(O)Cc3cc4c(cc3C21)OCO4 (stereo not given)	12.6 µM (active) and 5.01 µM (active)	–
Oc1c(Br)c(Br)c(Br)c(Br)c1Br	inactive	–
CC1(C)C(=O)C=C[C@]2(C)C1CC(=O)[C@]1(C)C2CC[C@@]2(C)C(c3ccoc3)OC(=O)C3O[C@@]321 (stereo not given in full)	2.51 µM (active)	–

SMILES	Potency	activity change, negative = inhibition
COc1ccc(C(=O)O)cc1OC	inactive	–
CC(C)N(C(=O)CCl)c1ccccc1	inactive	–
CC[C@]1(O)C(=O)OCc2c1cc1n(c2=O)Cc2cc3ccccc3nc2-1	inactive	–
CC(C)CC(N)C1(c2ccc(Cl)cc2)CCC1 (stereo not given)	1.58 µM (active)	–
C[C@@H](Cc1cccc(C(F)(F)F)c1)NCCCc1ccccc1	5.01 µM (active)	–
C#CCO	inactive	–
C=C(CO)C1Cc2c(ccc3c2OC2COc4cc(OC)c(OC)cc4C2C3=O)O1 (stereo not given)	31.6 µM (active)	–
CC(=O)O[C@H]1CC[C@@]2(C)[C@@H](CC[C@H]3[C@H]2CC(=O)[C@@]2(C)[C@@H]3C[C@H]3CC(C)=CC(=O)[C@H]32)C1	–	295% [at 11.4 µM]
COC(=O)/C(C)=C\CC12OC(C)(C)C3CC(C=C4C(=O)c5c(OC)c6c(c(CC=C(C)C)c5OC431)OC(C)(CCC=C(C)C)C=C6)C2=O (stereo not given)	3.16 µM (active)	–
C[C@H]1O[C@H](O[C@H]2[C@H](O)[C@@H](O)[C@@H](O)[C@H](O)[C@@H]2O)[C@@H](N)C[C@@H]1NC(=N)C(=O)O	inactive	–
C=CC(=O)OCC(CO)(COC(=O)C=C)COC(=O)C=C	7.94 µM (active)	–
COc1cc2c(cc1O)C(CCc1ccc(Cl)cc1)N(C)CC2 (stereo not given)	inactive	–
CC[C@H](C(=O)[C@H](C)[C@H](O)[C@H](C)CCc1ccc(C)c(O)c1C(=O)O)[C@H]1O[C@](CC)([C@@H]2CC[C@@](O)(CC)[C@H](C)O2)C[C@H]1C	7.94 µM (active)	–
CC(C)=CCCC(C)C1CC[C@@]2(C)C3=C(CC[C@@]12C)C1(C)CCC(O)C(C)(C)C1CC3 (stereo not given in full)	15.8 µM (active)	–
CC1(C)C(=O)[C@@H]2OC2[C@@]2(C)C1CC(O)[C@]1(C)C2CC[C@@]2(C)C(c3ccoc3)OC(=O)C3OC312 (stereo not given in full)	1 µM (active)	–
O=C1NO[C@@H]2CN[C@@H](C(=O)O)[C@H]12	inactive	–
CC(C)[C@]1(NC(=O)[C@@H]2C=C3c4cccc5[nH]cc(c45)C[C@H]3N(C)C2)O[C@@]2(O)C3CCCN3C(=O)[C@H](Cc3ccccc3)N2C1=O (stereo not given in full)	1 µM (active)	–
CCCCCC[C@H]1C(=O)O[C@H](C)[C@H](NC(=O)c2cccc(NC=O)c2O)C(=O)O[C@@H](C)[C@H]1OC(=O)CC(C)C	5.01 µM (active)	–
C[C@@]12CC[C@@H]3[C@@H](CC[C@H]4C[C@@H](O)CC[C@]43C)[C@H]1CC[C@@H]2c1cc(C(F)(F)F)n[nH]1	–	103% [at 11.4 µM]
Cc1ccc2ccc3cccc4ccc1c2c34	25.1 µM (active)	–
